Compound activity from PubChem.
MazEF act: activators of E. coli MazEF toxin-antitoxin RNase | P0AE70 | FAM/BHQ RNA-DNA oligo cleavage fluorescence, 5 h | activation, % at 20 µM | hit rate 0.32% among 350,000 | AID 504720; in the data active = activation above about 50%
BoNT-F LC inh: BoNT F light chain protease inhibition. Multiplex microsphere protease cleavage assay, flow cytometry. inhibition, % at 10 µM. hit rate 0.22% among 360,000. AID 588497; in the data active = inhibition above about 35%, passing the limit was not always enough; inconclusive = no clear call, values can overlap the other calls; also: plate controls were buffer without enzyme for full effect and enzyme alone for no effect
Anthrax LF inh2: anthrax lethal factor protease inhibition | multiplex microsphere protease cleavage assay, LF | inhibition, % at 10 µM | hit rate 0.12% among 360,000 | AID 588501; also: plate controls were buffer without enzyme for full effect and enzyme alone for no effect
Target sequence (P15917 whole entry, looked up): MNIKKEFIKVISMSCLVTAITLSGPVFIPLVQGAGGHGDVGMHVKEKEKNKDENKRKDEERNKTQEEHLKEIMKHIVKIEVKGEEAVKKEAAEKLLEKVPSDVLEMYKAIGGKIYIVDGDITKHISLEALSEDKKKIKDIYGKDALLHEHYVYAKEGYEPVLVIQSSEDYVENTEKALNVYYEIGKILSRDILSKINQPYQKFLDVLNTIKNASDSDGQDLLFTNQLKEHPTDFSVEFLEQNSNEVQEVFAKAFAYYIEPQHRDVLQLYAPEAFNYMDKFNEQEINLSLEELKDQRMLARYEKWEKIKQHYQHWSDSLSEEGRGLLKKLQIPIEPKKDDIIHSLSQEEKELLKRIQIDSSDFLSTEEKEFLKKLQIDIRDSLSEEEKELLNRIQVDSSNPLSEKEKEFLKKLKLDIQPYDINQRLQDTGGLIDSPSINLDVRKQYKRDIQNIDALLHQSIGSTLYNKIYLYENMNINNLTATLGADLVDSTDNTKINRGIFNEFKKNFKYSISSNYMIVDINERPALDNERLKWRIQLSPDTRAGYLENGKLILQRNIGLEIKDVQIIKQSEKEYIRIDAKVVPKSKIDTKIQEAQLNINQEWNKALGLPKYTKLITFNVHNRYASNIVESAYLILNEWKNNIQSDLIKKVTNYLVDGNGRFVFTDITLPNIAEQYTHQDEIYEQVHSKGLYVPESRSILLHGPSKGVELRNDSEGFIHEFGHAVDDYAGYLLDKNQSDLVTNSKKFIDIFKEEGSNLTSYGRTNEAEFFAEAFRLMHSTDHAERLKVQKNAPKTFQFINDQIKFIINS
Vc quorum ag-1: inducers of Vibrio cholerae quorum light production without autoinducers. V. cholerae BH1578 lux reporter, luminescence, 6 h. activation, % at 18.7 µM. hit rate 0.16% among 350,000; in the data active = activation mostly above about 9.7%, no sharp cut-off; inconclusive = no clear call, values can overlap the other calls; inactive = mostly below about 3.7%
BoNT-A LC inh2: blocks Botulinum neurotoxin A light chain protease; multiplex microsphere protease substrate cleavage, flow cytometry; hit rate 0.17% among 360,000; inhibition, % at 10 µM; also: plate controls were buffer without enzyme for full effect and enzyme alone for no effect
Autofluor counter: flagged as autofluorescent in microsphere protease counterscreen; AID 624483; hit rate 3.1% among 360,000; compound autofluorescence counterscreen, microsphere flow cytometry; active compounds read high; fluorescence intensity (concentration not given with the values); in the data active = fluorescence intensity above about 16000; inconclusive = no clear call, values can overlap the other calls
Vc quorum ag-2: induces V. cholerae light production without autoinducers | shares compounds with Vc quorum ag-1 | V. cholerae BH1578 lux reporter, luminescence, 6 h | activation, % at 50 µM | 620 tested, under 10 active; call rule not given here
HeLa tox: cytotoxicity in HeLa cells at 24 hours | HeLa viability, CellTiter-Glo ATP luminescence | shares compounds with Vc quorum ag-1 | activity change, negative = cytotoxicity, % at 35 µM | AID 624140 | 25 tested, under 10 active;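 active = signal drop with fitted half-maximal concentration at or below twice the highest valid dose; inconclusive = flat curve with 30 to 70% loss, or poor fit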
Active calls of the source: *; i = inactive; ? = inconclusive; · = no result shown. Sampled rows, rich in hits. Any-hit rate of the full collection: about 3.9%. Rule as the data show it, unless noted: active = inhibition above about 30%; inconclusive = no clear call, values can overlap the other calls; inactive = below that.

SMILES	MazEF act	BoNT-F LC inh	Anthrax LF inh2	Vc quorum ag-1	BoNT-A LC inh2	Autofluor counter	Vc quorum ag-2	others
COCCCNC(=S)NC(=O)c1ccc(C)cc1	-12	0	-1	0	0	2161	·
CCc1nc(N2CCOCC2)c(C#N)c2c1COC(C)(C)C2	-3	2	1	0	0	3189	·
O=S(=O)(Cc1ccc(Cl)cc1)N1CCN(Cc2ccccc2)CC1	0	-3	-3	122*	0	11054	0
Cc1ccc(C(=O)OCC(=O)NC2CCCC2)cc1	6	-21	1	·	1	3604	i	HeLa tox=11
COc1cc2[nH]cc(C(=O)NCCc3ccccc3)c(=O)c2cc1OC	-5	-2	-6	i	-2	17186*	·
Fc1cccc(Cc2c(-c3ccco3)nc3c(Cl)cc(C(F)(F)F)cn23)c1	·	7	-9	·	1	5987	·
O=C(OC1CCN(c2ncc(C(F)(F)F)cc2Cl)CC1)c1ccc(Cl)cc1	1	-3	-2	12	0	24209*	0
COc1cccc(CNC(=O)CN2C(=O)c3ccccc3S2(=O)=O)c1	0	-4	-2	i	2	?	·
Cc1noc(C)c1NC(=O)Nc1cccc2c1O[C@H](CN(C)S(=O)(=O)c1cccs1)[C@@H](C)CN([C@H](C)CO)C2=O	6	-17	-12	12	0	3858	0
Cc1nn(CC(O)CN2c3ccccc3Sc3ccccc32)c(C)c1Br (centres undefined)	-6	3	-3	25*	0	2667	0
Cc1ccc2onc(CC(=O)O)c2c1	2	-2	1	24	0	2056	0
CC1CCN(C(=O)COC(=O)CCCN2C(=O)c3cccc4cccc(c34)C2=O)CC1	-2	0	-4	1	-2	5784	·
Clc1ccc(-n2ncc3c(NCCN4CCOCC4)ncnc32)cc1	0	20	2	-4	1	3403	·
Cc1nn(C)c(C)c1/C=C/C(=O)c1cccs1	8	-7	1	i	0	3687	·
OC(c1cccc(CN2CCCCC2)c1)c1ncc(-c2cccc3ccccc23)[nH]1 (centres undefined)	·	-3	5	-1	0	4071	·
CN(CC(=O)NCCN1CCOCC1)S(=O)(=O)c1ccc(Cl)cc1	-12	-11	-7	37*	-1	3092	1
CCn1c(CC(=O)Nc2cccc(Cl)c2Cl)nnc1SCCOc1ccc(OC)cc1	-1	-14	0	·	0	10814	i	HeLa tox=7
COc1ccccc1CCNC(=O)C(=O)Nc1cc2c3c(c1)CC(=O)N3CCC2	-2	7	2	-1	2	4015	·
CC(OC(=O)C1CCN(S(=O)(=O)c2ccc(F)cc2)CC1)C(=O)NC1CCCCC1C (centres undefined)	-3	-8	4	-2	-1	6352	·
Cc1ccc(N(Cc2ccccc2F)S(C)(=O)=O)c(C)c1	-7	-3	-3	-2	-1	4999	·
O=C(NC1CCCCC1)C(=O)c1c[nH]c2ccccc12	7	10	-2	474*	1	4133	i
O=[N+]([O-])c1cccc(S(=O)(=O)N2CCCCC2)c1	5	24	-5	i	0	3821	·
CC(Oc1ccccc1)C(=O)Nc1nnc(S(=O)(=O)Nc2ccccc2)s1 (centres undefined)	2	-1	4	0	-1	5882	·
CCCOC(=O)c1ccc(NC(=O)C2CCCO2)cc1 (centres undefined)	7	2	-1	17*	0	9486	0
CCCCCn1nc(C(=O)N(CC(C)C)c2c(N)n(CCCC)c(=O)[nH]c2=O)c2ccccc2c1=O	-6	-1	13	9	3	6010	0
Cc1onc(-c2ccccc2)c1C(=O)Nc1nc2c(s1)CCCC2	-2	-3	9	7.6*	1	8517	0
C=CCn1c(NCc2ccccc2)nc2ccccc21	-4	3	-7	17*	1	6295	0
CCCCc1cc2c(cc1NC(=O)CN1CCCCC1)OCCO2	-5	-8	-17	14	0	6436	0
c1cn2cc(CN3CCOCC3)nc2s1	4	0	-4	12	1	10416	0
